From PubChem BioAssay AID488835 (Broad Institute, 2010)
Among all 1,400 compounds or so, about 140 (10%) were called active.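 The calls were made as follows: active = Half-maximal inhibitory dose from the fit at or below ten times the top valid tested dose; inconclusive = Invalid fit, or flat curve showing 30 to 70% inhibition; inactive = the rest.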 Only a sample is shown. Results with a measured potency or affinity are listed apart.

The molecules below were run against Lysine-specific demethylase 4C (Homo sapiens) (UniProt Q9H3R0) (assay: inhibition of JMJD2C H3K9me3 demethylation – biochemical, DELFIA europium, cherry-picked samples, dose response (AID 488835;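 also: signal is the H3K9me2 demethylation product detected by a dimethyl-specific antibody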)). Conditions: GST-JMJD2C(1-420); series mostly up to 6 µM; activity change, negative = inhibition: at the top concentration.
Sequence of Lysine-specific demethylase 4C (Homo sapiens) (Q9H3R0 1-420 limits assumed): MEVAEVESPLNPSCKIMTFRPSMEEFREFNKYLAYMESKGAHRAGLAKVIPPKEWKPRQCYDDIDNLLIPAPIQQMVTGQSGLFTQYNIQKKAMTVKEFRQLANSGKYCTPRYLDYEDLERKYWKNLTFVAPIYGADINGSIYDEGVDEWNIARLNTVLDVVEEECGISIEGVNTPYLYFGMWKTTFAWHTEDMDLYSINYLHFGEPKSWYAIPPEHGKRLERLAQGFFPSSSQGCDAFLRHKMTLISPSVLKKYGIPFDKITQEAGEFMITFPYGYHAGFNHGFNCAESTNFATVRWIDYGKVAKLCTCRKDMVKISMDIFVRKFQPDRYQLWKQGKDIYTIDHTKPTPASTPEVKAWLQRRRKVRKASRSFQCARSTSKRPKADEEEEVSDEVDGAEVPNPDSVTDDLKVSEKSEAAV

Activity change, negative = inhibition, inactive:
CC(C)(O)[C@H](O)Cc1cc2ccc(=O)oc2cc1O[C@@H]1O[C@H](CO)[C@@H](O)[C@H](O)[C@H]1O -1.7% [at 1.6 µM]
CC1(C)CC[C@]2(CO)CC[C@]3(C)C(=CCC4[C@@]5(C)CC[C@H](O)[C@@](C)(CO)C5CC[C@]43C)[C@@H]2C1 (stereo partly drawn) -4.71%
CCN(C[C@H]1N[C@@](C)(C(=O)OC)[C@H]2C(=O)N(C)C(=O)[C@@H]12)C(=O)Nc1ccc(OC)cc1 6.79%
COc1ccc(/C=N/NC(=O)c2cc(C)on2)c2ccccc12 -1.79%
O=C(NCC1CCCO1)c1ccc2c(=O)n(Cc3cccc(Br)c3)c(=S)[nH]c2c1 (stereo not drawn) 10.2%
Cc1csc(NC(=O)CSc2nnc(-c3ccncc3)n2C)n1 0.313%
CCn1c(SCC(=O)Nc2nc(C)cs2)nnc1-c1ccncc1 3.16%
CCCn1c2ccccc2c2nnc(SCC(=O)Nc3c(C)n(C)n(-c4ccccc4)c3=O)nc21 5.59%
C[C@H](CO)N1C[C@H](C)[C@@H](CN(C)S(=O)(=O)c2ccccc2)Oc2ccc(NS(=O)(=O)c3ccc(F)cc3)cc2C1=O -0.626%
O=C(COC(=O)Cc1ccccc1F)Nc1ccc(SC(F)F)cc1 -3.2%
CC(=O)N=c1sccn1CC(=O)c1ccc([N+](=O)[O-])cc1 -1.76%
COc1ccc(CNC(=O)CSc2nnnn2Cc2ccccc2)cc1 -1.94%
CCNc1oc(-c2cccc3ccccc23)nc1C#N -1.71%
COc1ccccc1-c1nc(C#N)c(NCc2ccc(F)cc2)o1 -3.18%
O=c1c2ccccc2c(C=NCCCN2CCOCC2)c(O)n1Cc1ccccc1 4.11%
CC(C)NC(=O)N(C)C[C@H]1Oc2ccc(NC(=O)C3CC3)cc2C(=O)N([C@H](C)CO)C[C@@H]1C -0.486%
COC(=O)c1sc(NC(=O)c2cc3c(s2)CCCC3)nc1C -1.23%
CCc1ccc(C(=O)CSc2nc3ccccc3c(=O)[nH]2)cc1 8.14%
Cn1c(=O)[nH]c(=O)c2c1nc(SCC(=O)O)n2CCc1ccccc1 4.64%
c1ccc(Nc2n[nH]nc2-c2ccccc2)cc1 7.58%
CCn1c(=O)c(-c2nc3ccccc3[nH]2)c(O)c2ccccc21 -0.309%
C[C@H](CO)N1C[C@H](C)[C@@H](CN(C)C(=O)Nc2ccc(C(F)(F)F)cc2)Oc2c(cccc2N(C)C)C1=O 5.89%
Cc1cc2oc(=O)cc(CSc3nnc(-c4cccs4)o3)c2cc1C(C)C -1.88%
CC(=O)N1C(c2ccccc2O)C[C@]2(C)CC(=O)NC12 (stereo partly drawn) -1.35%
CCCc1cc(=O)[nH]c(SCC(=O)Nc2cc(S(=O)(=O)N(CC)c3ccccc3)ccc2Cl)n1 1.6%
Cc1ccc(C(=O)Nc2sc3c(c2C(=O)O)CCCC3)o1 1.03%
CN(C)CCCN1C(=O)C(=O)/C(=C(/O)c2ccncc2)C1c1ccccc1 (stereo not drawn) 10.2%
Cc1cc(C(=O)OCc2nnc(-c3ccccc3)o2)c(C)n1-c1ccccc1 -4.32%
COc1ccc(C(=O)OCC(=O)c2ccccc2)cc1S(=O)(=O)N1CCOCC1 6.12%
Cc1ccc(C2CC(c3cccc(Br)c3)Nc3nnnn32)cc1 (stereo not drawn) 0.226%
Cc1cc(N(CN2CCCC2=O)C(=O)c2ccc(F)cc2)no1 3.57%
COC(=O)[C@]1(C)N[C@H](CN(C)C(=O)NC(C)C)[C@@H]2C(=O)N(Cc3ccccc3)C(=O)[C@@H]21 0.422%
COc1ccc(NC(=O)Nc2ccc3c(c2)C(=O)N([C@H](C)CO)C[C@H](C)[C@@H](CN(C)S(=O)(=O)c2cccs2)O3)cc1 8.17%
CC(C)NC(=O)Nc1ccc2c(c1)C(=O)N([C@H](C)CO)C[C@@H](C)[C@@H](CN(C)C(=O)NC1CCCCC1)O2 1.53%
CCCn1c(SCC(=O)Nc2c(C)cccc2CC)nnc1C(C)C 7.38%
CCCn1nnnc1SCC(=O)NNC(=O)c1ccco1 -3.08% [at 1.6 µM]
Cc1cc(OC(=O)N2CCOCC2)cc(C)c1Cl 3.18%
CC1CN(Cc2ccccc2)c2nc3c(c(=O)n(C)c(=O)n3C)n2C1 (stereo not drawn) 4.53%
OC1(c2cccc(F)c2)CCN(Cc2ccncc2)CC1 4.04%
CCOC(=O)CNC(=O)CNC(=O)c1ccc(OC)cc1 0.278%
COc1ccc(CCC(=O)Nc2sccc2C#N)cc1 -2.95%
COc1ccc(CCNC(=O)COC(=O)c2ccc(Br)o2)cc1 1.54%
COc1cc(-c2nc(-c3cccc(C)c3)no2)cc(OC)c1OC -3.71%
Cc1[nH]n2c(=O)c3c(nc2c1-c1ccccc1)CCCC3 -5.83%
CCOC(=O)C1=C(C)NC(=O)NC1c1ccc(Br)s1 (stereo not drawn) -6.07%
CCOC(=O)C1=C(c2ccccc2)NC(=O)NC1c1ccc(O)c(OCC)c1 (stereo not drawn) 0.617%
O=C(c1cccc(-n2cccc2)c1)N1CCN(S(=O)(=O)c2c(F)cccc2F)CC1 -0.611%
CC(=O)N1CCN(c2ccc([N+](=O)[O-])c(-n3nc(C)cc3C)c2)CC1 3.15%
Cc1ccc(S(=O)(=O)NC(=O)NC(C)Cc2ccccc2)cc1 (stereo not drawn) 0.87%
COc1ccc(NC(=O)N(C)C[C@H]2Oc3c(NS(=O)(=O)c4cn(C)cn4)cccc3C(=O)N([C@H](C)CO)C[C@@H]2C)cc1 3.1%
Nc1ncnc2c1ncn2[C@@H]1O[C@H](CNCC#Cc2ccccc2)[C@@H](O)[C@H]1O 2.42%
C=CCn1c(-c2cccc3ccccc23)n[nH]c1=S -0.0654%
C=CCn1c(O)c(N=Nc2ccccc2C)c2ccccc21 -0.66%
c1ccn2c(SCc3cn4ccsc4n3)nnc2c1 4.63%
CCOc1cccc(C2C(C(=O)c3ccco3)=C(O)C(=O)N2Cc2ccncc2)c1 (stereo not drawn) -1.49%
CCC(C)(C)NC(=O)C(c1cccn1C)N(Cc1ccc(OC)cc1)C(=O)Cn1nnc2ccccc21 (stereo not drawn) 1.52%
O=C(Oc1cccc(NC(=O)c2ccco2)c1)c1cccc(S(=O)(=O)N2CCCC2)c1 0.126%
Cc1cc(-n2c(SCC(=O)NCc3cccs3)nc3n[nH]c(C)c3c2=N)ccc1Cl 4.17%
O=c1[nH]c(S)nc2sc3c(c12)CCCC3 -1.73%
CCOC(=O)C1=C(C)NC2=C(C(=O)CCC2)C1c1coc2ccccc2c1=O (stereo not drawn) 2%
CCOc1cc(CN2CCN(CCc3ccccc3)C(CCO)C2)ccc1OC (stereo not drawn) 4.52%
COc1ccc(CCNC(=O)c2ccccc2Cl)cc1OC 3.52%
CCc1ccc(NC(=O)N(CCN2CCOCC2)C2CCN(C(C)=O)CC2)cc1 3.77%
Cc1nnc(SCc2nnc(-c3ccccc3)o2)n(N)c1=O -1.28%
COc1ccc(NC(NC(=O)c2cccnc2)C(Cl)(Cl)Cl)cc1 (stereo not drawn) 0.574%
CCCC(=O)Nc1nn(C)c2nc3c(C)cccc3cc12 -4.26%
O=C(COc1ccc(NC(=O)c2ccccc2)cc1)c1ccccc1 2.44%
C[C@@H]1CC[C@]2(C(=O)O[C@@H]3O[C@H](CO)[C@@H](O)[C@H](O)[C@H]3O)CC[C@]3(C)C(=CCC4[C@@]5(C)C[C@@H](O)[C@H](O)[C@@](C)(C(=O)O[C@@H]6[C@H](O)C[C@@]7(C)C(CC[C@]8(C)C7CC=C7[C@H]9[C@](C(=O)O[C@@H]%10O[C@H](CO)[C@@H](O)[C@H](O)[C@H]%10O)(CC[C@@H](C)[C@@]9(C)O)CC[C@]78C)[C@@]6(CO)C(=O)O)C5CC[C@]43C)[C@@H]2[C@]1(C)O (stereo partly drawn) 8%
Cc1cccc(C(=O)NCC(c2ccco2)N2CCc3ccccc32)c1 (stereo not drawn) 4.14%
COc1ccc(Nc2ncnc3sc(-c4ccccc4)cc23)cc1OC 0.937%
COc1ccccc1Cc1nnc(NC(=O)C2CCN(C(=O)c3ccco3)CC2)s1 3.52%
CCN(C[C@H]1N[C@@](C)(C(=O)OC)[C@H]2C(=O)N(C)C(=O)[C@@H]12)C(=O)Nc1ccc(C)cc1 0.134%
CCCCN(CC)S(=O)(=O)c1ccc(C(=O)Nc2nnc(COC)o2)cc1 3.36%
O=C(NCc1cccc(Cl)c1)c1ccc2c(c1)OCO2 2.71%
Cc1cc(C)nc(NC(N)=NC(C)c2ccccc2)n1 (stereo not drawn) -7.76%
CCn1c(O)c(N=NC2=NC(=O)CS2)c2ccccc21 0.856%
O=C(CCSCc1ccccc1F)NCCc1ccccc1 9.82%
Cc1noc(C)c1S(=O)(=O)N(C)C[C@H]1Oc2c(NC(=O)Nc3ccc(C(F)(F)F)cc3)cccc2C(=O)N([C@H](C)CO)C[C@@H]1C -5.65%
Cc1ccc(C(=O)N2CCN(c3ccc(Cl)cc3)CC2)cc1 1.79%
COc1cccc(NC(=O)CCN2C(=O)C3CC=CCC3C2=O)c1 (stereo not drawn) -8.52%
NC(=O)Cn1nc([N+](=O)[O-])nc1Oc1ccccc1F -7.81%
S=C(NCc1ccco1)Nc1cccc(Cl)c1 -6.24%
O=C(NCc1ccccc1)c1ccc2c(c1)OCCO2 1.89%
Cc1noc(C)c1NC(=O)Nc1cccc2c1O[C@H](CN(C)C(=O)Nc1ccc3c(c1)OCO3)[C@@H](C)CN([C@H](C)CO)C2=O 12.1%
Cc1[nH]n(-c2ccccc2)c(=O)c1N=Nc1nccs1 -6.11%
CCOC(=O)N1CCc2c(sc3nc4n(c(=O)c23)N=C(C)CS4)C1 -0.154%
COc1ccc(CN(Cc2nc3ccccc3c(=O)[nH]2)C(=O)NC2CCCCC2)cc1 -0.777%
NC(=O)C1CCN(C(=O)c2ccc(Oc3cc(Cl)cc(Cl)c3)o2)CC1 -2.91%
COc1ccccc1-n1cnnc1SCC(=O)Nc1ncc(Cl)cc1Cl -7.89% [at 1.6 µM]
COc1ccccc1NC(=O)COC(=O)/C=C/c1cccs1 6.16%
O=[N+]([O-])c1cc(Cl)ccc1Nc1ccccc1 2.42%
COc1ccccc1NC(=O)c1cccs1 -1.1% [at 1.6 µM]
O=C(COC(=O)c1ccc(O)cc1)Nc1ccc(Cl)cc1 0.856%
CC(=O)Nc1ccc(NC(=O)C2CCN(C(=O)c3cccs3)CC2)cc1 -11.3%
O=C(NCC1CCCO1)C(c1ccc(F)cc1)N(CCCN1CCOCC1)C(=O)c1ccc(-c2ccccc2)[nH]1 (stereo not drawn) 10.5%
COCCn1c(C(C)C)nc2sc3ccccc3c(=O)c2c1=O 5.81%
COC(=O)CNS(=O)(=O)c1ccc(C)cc1 2.24%
COC(=O)[C@]1(C)N[C@H](CN(C)C(=O)Nc2ccc(C)cc2)[C@@H]2C(=O)N(Cc3ccccc3)C(=O)[C@@H]21 3.23%
